Screening results as filed in PubChem.
Most compounds without a hit are left out; they make up all but 1.8% or so of the library.
PDI turbidity = PDI (human) enzyme inhibition; inhibition, % at 10 µM; AID 588391; P07237; PDI insulin aggregation turbidity, A650, 90 min; 350,000 tested, 0.052% active;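 active = mean inhibition across replicates of 30% or more, whatever share of single replicates reach that level; inconclusive = mean inhibition below 30% while every single replicate reaches 30%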
DENV2 CPE = inhibitors of DENV2 cytopathic effect; 350,000 tested, 1.7% active; AID 651640; DENV2-infected cells, cytopathic effect rescue, plate reader; CPE inhibition, % at 9.99 µM; in the data active = CPE inhibition above about 20%, passing the limit was not always enough; inconclusive = no clear call, values can overlap the other calls; tested in BHK-21 cells;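 also: 0% = median of neutral control wells and 100% = median of positive control wells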
MLL AF4-AF9 inh = inhibitors of human MLL-AF4/AF9 interaction; P42568; 350,000 tested, 0.47% active; AlphaScreen, biotin-AF4 peptide binding to FLAG-AF9; inhibition, % at 10 µM;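 active = every replicate reaching a set inhibition limit, whatever the replicate mean, cut at about 25% in these data; inconclusive = mean inhibition reaches that limit but some replicates miss it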;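 also: 0% = plate neutral control median and 100% = total signal loss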
ERp5 block = blocks human ERp5 reductase activity on insulin; 350,000 tested, 0.05% active; AID 651711; inhibition, % at 9.99 µM; Q15084; ERp5 insulin aggregation, absorbance 650 nm, 90 min;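 active = mean replicate inhibition above about 25%, with every replicate also reaching it, limit read from the data, passing the limit was not always enough; inconclusive = only one of those two criteria met; inactive = neither criterion met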
ERAP1 HTS inh = inhibitors of human ERAP1 aminopeptidase; Q9NZ08; recombinant ERAP1, Leu-AMC fluorescence, 60 min; inhibition, % at 10.7 µM; 340,000 tested, 0.15% active; AID 652197;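 active = mean replicate inhibition of at least 30%, or all replicates individually reaching that 30% level; inactive = mean below 30% and not every replicate reaching it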;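 also: 0% = neutral control wells and 100% = L-leucinethiol positive control wells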
Target sequence (Q9NZ08 whole entry, looked up): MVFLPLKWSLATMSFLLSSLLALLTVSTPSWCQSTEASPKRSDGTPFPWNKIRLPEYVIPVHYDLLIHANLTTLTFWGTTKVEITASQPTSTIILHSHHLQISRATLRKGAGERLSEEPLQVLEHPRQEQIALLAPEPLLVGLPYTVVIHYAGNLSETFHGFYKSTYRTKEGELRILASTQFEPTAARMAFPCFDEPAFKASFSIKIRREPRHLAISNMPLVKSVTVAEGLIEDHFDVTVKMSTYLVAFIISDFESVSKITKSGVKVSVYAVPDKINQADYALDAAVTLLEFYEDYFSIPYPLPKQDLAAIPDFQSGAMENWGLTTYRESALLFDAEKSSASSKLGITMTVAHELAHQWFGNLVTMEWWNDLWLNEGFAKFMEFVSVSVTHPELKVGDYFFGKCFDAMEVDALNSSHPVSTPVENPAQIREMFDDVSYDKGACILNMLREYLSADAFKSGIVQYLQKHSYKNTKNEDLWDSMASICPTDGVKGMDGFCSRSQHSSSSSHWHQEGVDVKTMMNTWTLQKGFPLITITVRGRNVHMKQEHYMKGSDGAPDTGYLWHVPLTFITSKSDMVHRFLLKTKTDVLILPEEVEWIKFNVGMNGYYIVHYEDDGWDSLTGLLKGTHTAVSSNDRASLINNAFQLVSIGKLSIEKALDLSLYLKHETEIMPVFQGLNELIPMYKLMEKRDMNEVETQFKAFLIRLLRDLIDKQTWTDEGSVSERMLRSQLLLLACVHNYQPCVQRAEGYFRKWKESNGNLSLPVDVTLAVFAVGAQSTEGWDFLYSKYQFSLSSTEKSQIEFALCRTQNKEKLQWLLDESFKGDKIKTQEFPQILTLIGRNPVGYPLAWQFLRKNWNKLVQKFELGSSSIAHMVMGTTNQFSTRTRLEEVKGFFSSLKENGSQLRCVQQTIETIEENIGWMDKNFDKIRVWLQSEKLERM
Alpha interfer = counter-screen: AlphaScreen signal interference; shares compounds with MLL AF4-AF9 inh; signal luminescence; AC50, µM (highest dose often 12 µM), for the others: at the highest dose activity change, negative = inhibition; 530 tested, 45% active; AID 720494; cut-off not given, nearly all actives have AC50 up to about 14 µM
* = called active by the depositor; ? = inconclusive; · = no result given.

SMILES | PDI turbidity | DENV2 CPE | MLL AF4-AF9 inh | ERp5 block | ERAP1 HTS inh | Alpha interfer
CN1CCN(C(c2ccc(C(F)(F)F)cc2)c2cc(Cl)c3cccnc3c2O)CC1 (configuration not stated) | · | -1.9 | 81.5* | 2.7 | 0.7 | 2.06µM*
CO[C@H]1CN(C)C(=O)c2ccc(NC(=O)C3CC3)cc2OC[C@H](C)N(C(=O)CN(C)C)C[C@@H]1C | · | -2.2 | -4.9 | -2.0 | 2.4 | ·
CC(C)CC#Cc1ccc2c(c1)O[C@@H](CN(C)Cc1ccncc1)[C@H](C)CN([C@H](C)CO)S2(=O)=O | · | 7.9 | 2.1 | -14.7 | 2.2 | ·
COc1ccccc1C#Cc1ccc2c(c1)[C@H]1[C@H](CCN1C(=O)c1ccncc1)[C@@H](CO)N2 | · | -6.9 | 50.9* | -0.6 | -0.2 | 7.95µM*
CCCNC(=O)N(C)C[C@@H]1Oc2ncc(C3=CCCCC3)cc2C(=O)N([C@@H](C)CO)C[C@H]1C | · | -2.2 | -4.8 | 9.9 | 3.5 | ·
CCN1[C@@H]2c3ccc(-c4ccccc4F)c(=O)n3C[C@@H]2[C@@H](CO)[C@@H]1C(=O)NC1CCCC1 | · | -10.3 | 0.9 | 3.6 | -1.2 | ·
COC(=O)[C@@]12CCCCN1[C@H](c1ccc(SC3CCCCC3)cc1)[C@H]1C(=O)N(C)C(=O)[C@H]12 | 2.4 | -1.1 | 0.9 | 3.9 | -0.3 | ·
O=C(O)CCCNc1cc(N2CCN(C(=O)c3ccco3)CC2)c2noc3c2c1C(=O)c1ccccc1-3 | -0.4 | 4.2 | 37.1* | -0.2 | 9.5 | -20.5%
Cc1cccc(N=NC(=S)NNc2cccc(C)c2)c1 | -2.4 | 2.5 | 35.6* | -1.5 | 3.7 | 1.02µM*
CNC[C@@H]1Oc2ccc(NC(=O)Nc3ccc(OC)cc3)cc2CC(=O)N([C@@H](C)CO)C[C@H]1C | · | 3.5 | -12.0 | 3.2 | 3.4 | ·
O=C(Nc1cccc(F)c1)NC1(C(=O)N2CCC(O)CC2)CCCCC1 | -5.5 | -1.9 | -0.3 | 1.8 | -7.5 | ·
O=C(NC[C@H]1[C@@H](c2ccccc2)[C@@H](CO)N1Cc1ccccn1)C1CCC1 | · | -4.6 | · | · | · | ·
C[C@@H]1CN([C@H](C)CO)C(=O)c2cc(NC(=O)NC3CCCCC3)ccc2O[C@@H](C)CCCCO[C@@H]1CN(C)Cc1ccc(C(F)(F)F)cc1 | · | -1.6 | -2.4 | -3.1 | -0.6 | ·
COc1cc(O)c(C(CCN2CCN(c3ccccc3)CC2)c2ccc(N(C)C)cc2)c(OC)c1 (configuration not stated) | 3.1 | 12.8 | 49.8* | -1.9 | 1.6 | -22.9%
COc1ccc(CN2CCC(N(CCc3ccccc3)Cc3ccccc3)CC2)c(OC)c1 | -0.4 | 13.4 | 30.1* | 3.8 | -1.2 | -21.5%
NCCc1c(-c2ccccc2)n(-c2ccccc2)c2ccccc12 | 6.3 | -2.0 | 47.4* | -2.5 | 5.6 | 13.8µM*
CC(C)C[C@@H]1NC(=O)[C@@H]2C[C@H](C(=O)O)[C@H](c3cccc(OCCO)c3)N2C1=O | · | 3.2 | -2.4 | -0.5 | 0.0 | ·
CCOc1ccc(NC(=S)N(CCN2CCOCC2)Cc2ccc3c(c2)CCCN3CC)cc1 | -1.0 | -3.3 | 39.3* | 2.0 | 0.5 | -27.9%
Cn1nc(C(F)(F)F)c(-c2ccc(Br)cc2)c1NC(=O)c1nccnc1C(=O)O | 3.4 | -4.7 | -1.2 | 5.1 | · | ·
Cc1noc(C)c1NC(=O)Nc1ccc2c(c1)C(=O)N([C@H](C)CO)C[C@@H](C)[C@H](CN(C)C(=O)Nc1ccc(F)cc1)OCCCC[C@@H](C)O2 | · | 3.6 | -0.8 | -1.1 | 2.6 | ·
COc1cccc2sc(N(CCCN(C)C)C(=O)c3ccc(S(=O)(=O)N4CCCc5ccccc54)cc3)nc12 | 12.7 | -2.8 | 36.1* | -4.2 | -9.5 | -17.7%
Cc1ccc(S(=O)(=O)NCc2ccccc2)cc1C(=O)N1CCCCC1 | -9.2 | 2.4 | 1.1 | -0.2 | 0.7 | ·
N#C/C(N=Nc1ccccc1O)=N\Nc1ccccc1O | 5.0 | -9.3 | 34.3* | 6.8 | · | 8.51µM*
COc1ccccc1CN1C[C@@H](C)[C@H](OC)CN(C)C(=O)c2cc(NC(=O)Nc3ccccc3OC)ccc2OC[C@H]1C | · | -0.7 | 5.0 | 2.7 | -0.8 | ·
Cn1c(SCC(=O)N2c3ccccc3Sc3ccc(Cl)cc32)nnc1-c1ccco1 | 8.6 | 3.4 | ? | -0.8 | 8.3 | -2.4%
CN(C)C(=O)c1ccc(-c2ccccc2[C@H]2[C@@H](C#N)N(C(=O)C3CCCC3)[C@@H]2CO)cc1 | · | -2.8 | -12.3 | 2.5 | -4.5 | ·
C[C@@H]1CN([C@@H](C)CO)C(=O)c2cc(C#CCc3ccccc3)cnc2O[C@@H]1CN(C)Cc1ccccc1 | · | 10.3 | 5.0 | 3.3 | -2.9 | ·
CN(C)c1ccc(/C=C2/C[N+](C)(C)C/C(=C/c3ccc(N(C)C)cc3)C2=O)cc1 | -3.7 | 0.3 | 56.3* | -0.6 | 10.9 | 5.83µM*
